# Measured values reported in PubChem BioAssay (NCATS).
# Values without a mark were called inactive. Results filed as inconclusive are left out. A call without a number means that no potency is given here. Active and inactive are the calls of the source. Unless noted, the call rests on the fitted dose curve; in most records, active means well fitted curve in the direction sought with a large enough effect; inconclusive means small, poorly fitted or top-dose-only effect, or another doubt; inactive means no such curve, though single readings can be large; an effect the other way counts as inactive or inconclusive.
# Tests used:
# [1] = target: Rap guanine nucleotide exchange factor 3 (Homo sapiens) (UniProt O95398); test: Confirmatory qHTS for agonist of cAMP-regulated guanine nucleotide exchange factor 3 (EPAC1) (AID 1645881);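 further: EPAC1 catalysed release of BODIPY-GDP from Rap1B seen as fluorescence loss; nearly all actives have a fitted effect of over 75% in size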
# [2] = target: Rap guanine nucleotide exchange factor 4 (Homo sapiens) (UniProt Q8WZA2); test: Confirmatory qHTS for agonist of cAMP-regulated guanine nucleotide exchange factor 4 (EPAC2) (AID 1645884);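 further: nucleotide exchange releases bodipy-GDP from Rap1 and this lowers its fluorescence; nearly all actives have a fitted effect of over 65% in size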
# [3] = target: Rap guanine nucleotide exchange factor 3 (Homo sapiens) (UniProt O95398); test: Counterscreen qHTS for agonist of cAMP-regulated guanine nucleotide exchange factor 3 (EPAC1) (AID 1645889); further: nearly all actives have a fitted effect of over 40% in size
# How it was run: (§1)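 Rap1B-BODIPY-GDP 250 nM + GDP 50 uM; cpds 7-pt, final 9.74 nM–152 uM (activator mode) or from 7.32 nM upwards (inhibitor mode); RT; FI 480/540 nm at 5 and 30 min, then ± cAMP, reread.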
# [4] = target: Rap guanine nucleotide exchange factor 4 (Homo sapiens) (UniProt Q8WZA2); test: Confirmatory qHTS for antagonist of cAMP-regulated guanine nucleotide exchange factor 4 (EPAC2) (AID 1645885); further: nearly all actives have a fitted effect of over 25% in size; further: potency means the concentration at half of the fitted maximal effect
# [5] = target: Rap guanine nucleotide exchange factor 3 (Homo sapiens) (UniProt O95398); test: Counterscreen qHTS for antagonist of cAMP-regulated guanine nucleotide exchange factor 3 (EPAC1) (AID 1645888);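 further: fluorescence loss as bound BODIPY-GDP is released from Rap1B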
# How it was run: as §1
# [6] = target: Glucocorticoid receptor (Homo sapiens) (UniProt P04150); test: GR-GFP Redistribution (AID 450;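 active means compounds whose dose series gives a full or clear partial fitted curve of increased nuclear translocation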; further: potency means the concentration at half of the fitted maximal effect); settings: U2OS GR-GFP nuclear translocation, laser cytometry, 2 h
# [7] = target: Guanine nucleotide-binding protein G(i) subunit alpha-1 (Homo sapiens) (UniProt P63096); test: qHTS Assay for Inhibitors of RGS12 GoLoco Motif Activity (Green Fluorophore) (AID 879);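 further: negative values mean loss of peptide binding seen as reduced polarization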
# How it was run: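 Fluorescence polarization assay: 50 nM Gαi1 with 10 nM FITC-labeled RGS12 GoLoco peptide in 10 mM Tris pH 7.5, 150 mM NaCl, 0.1 mM GDP, 0.05% NP40, 10 min at room temperature with compound.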
# [8] = target: Muscarinic acetylcholine receptor M1 (Rattus norvegicus) (UniProt P08482); test: qHTS Assay for Antagonists of Acetylcholine Muscarinic M1 Receptor: Kinetic Measurement of Intracellular Calcium Response (AID 943);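 further: Fluo-4 calcium signal as peak divided by basal fluorescence over 4 min; series mostly up to about 35 µM; nearly all actives have a fitted effect of over 75% in size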
# How it was run: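 CHO cells stably expressing rat M1 were loaded with no-wash Fluo-4 dye for 1 h at 37C, pre-incubated 10 min with compound, then challenged with EC80 carbachol (100 nM final); kinetic calcium read 4 min, peak/basal ratio.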
# [9] = target: Pyruvate kinase (Leishmania mexicana) (UniProt Q27686); test: qHTS Validation Assay for Inhibitors of Leishmania Mexicana Pyruvate Kinase (AID 945)
# How it was run: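 Read-out: luminescence from PKLight stop/detection reagent, data normalized to DMSO. Reaction: 0.2 nM E451W LmPYK, 0.5 mM PEP, 0.1 mM ADP, pH 7.2, 1 h room temperature.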
# [10] = target: Pyruvate kinase PKM (Homo sapiens) (UniProt P14618); test: qHTS Assay for Activators of Human Muscle Pyruvate Kinase (AID 954; active means well fitted curve in the direction sought with a large enough effect, not every such curve was filed as active)
# How it was run: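 Enzyme was run at intermediate activity so both inhibitors and activators could be detected. ATP formed from ADP and PEP by 0.1 nM human PKM2 during a 1 h room-temperature incubation was quantified by coupled luciferase luminescence.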
# [11] = target: Alpha-galactosidase (Coffea arabica) (UniProt Q42656); test: Counterscreen for Glucocerebrosidase Inhibitors: qHTS Assay for Coffee Bean alpha-Galactosidase at pH 4.5 (AID 957); further: series mostly up to about 77 µM
# How it was run: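 Green coffee bean enzyme (2 nM final) was incubated with compounds (0.7 nM to 77 uM) and 4-methylumbelliferyl alpha-D-galactopyranoside (80 uM final) in 50 mM citric acid, 0.005% Tween-20, pH 4.5, 20 min at room temperature; AC50 from Hill fits.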
# [12] = target: Alpha-galactosidase A (Homo sapiens) (UniProt P06280); test: Counterscreen for Glucocerebrosidase Inhibitors: qHTS Assay for Human alpha-Galactosidase at pH 4.5 (AID 992)
# How it was run: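 Read-out is 4-methylumbelliferone fluorescence (365 nm excitation, 440 nm emission) after a pH 10 NaOH/glycine stop. Reactions held 2 nM enzyme and 80 uM substrate at pH 4.5 for 20 min at room temperature.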
# [13] = target: alpha-glucosidase (Oryza sativa, rice) (UniProt Q653V4); test: Counterscreen for Glucocerebrosidase Inhibitors: qHTS Assay for Rice alpha-Glucosidase at pH 5.0 (AID 997)
# How it was run: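 Rice alpha-glucosidase (4 nM final) with 400 uM 4-methylumbelliferyl-alpha-D-glucopyranoside in citrate buffer pH 5.0, 20 min at room temperature, stopped at pH 10; fluorescence 365/440 nm, compounds 0.7 nM–77 uM, AC50 from Hill fits.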
# [14] = target: DNA dC->dU-editing enzyme APOBEC-3G (Homo sapiens) (UniProt Q9HC16); test: qHTS for inhibitors of Vif-A3G interactions: Validation (AID 588379)
# How it was run: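 HeLa cells stably expressing Vif and A3G-eYFP, 700 cells/well, incubated overnight at 37 deg C, then exposed to compound overnight at 37 deg C. Inhibition of Vif-mediated degradation read as increased yellow fluorescence (Ex 488/Em 500-530) by laser-scanning cytometry.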
# [15] = target: Tyrosyl-DNA phosphodiesterase 1 (Homo sapiens) (UniProt Q9NUW8); test: Confirmation Assay for Inhibitors of Tyrosyl-DNA Phosphodiesterase (TDP1) (AID 489007); settings: recombinant human TDP1 enzymatic activity, dose-response; further: potency means the concentration at half of the fitted maximal effect; nearly all actives have a fitted effect of over 40% in size
# How it was run: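 Recombinant E. coli-expressed Tdp1 (1 nM final) was preincubated with compounds 15 min at room temperature, then reacted 5 min with 15 nM 5'-biotin/3'-phosphotyrosine-FITC DNA substrate; cleavage read as loss of AlphaScreen signal (10 ug/ml beads, 10 min).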
# Rap guanine nucleotide exchange factor 4 (Homo sapiens), sequence (Q8WZA2 whole entry, looked up): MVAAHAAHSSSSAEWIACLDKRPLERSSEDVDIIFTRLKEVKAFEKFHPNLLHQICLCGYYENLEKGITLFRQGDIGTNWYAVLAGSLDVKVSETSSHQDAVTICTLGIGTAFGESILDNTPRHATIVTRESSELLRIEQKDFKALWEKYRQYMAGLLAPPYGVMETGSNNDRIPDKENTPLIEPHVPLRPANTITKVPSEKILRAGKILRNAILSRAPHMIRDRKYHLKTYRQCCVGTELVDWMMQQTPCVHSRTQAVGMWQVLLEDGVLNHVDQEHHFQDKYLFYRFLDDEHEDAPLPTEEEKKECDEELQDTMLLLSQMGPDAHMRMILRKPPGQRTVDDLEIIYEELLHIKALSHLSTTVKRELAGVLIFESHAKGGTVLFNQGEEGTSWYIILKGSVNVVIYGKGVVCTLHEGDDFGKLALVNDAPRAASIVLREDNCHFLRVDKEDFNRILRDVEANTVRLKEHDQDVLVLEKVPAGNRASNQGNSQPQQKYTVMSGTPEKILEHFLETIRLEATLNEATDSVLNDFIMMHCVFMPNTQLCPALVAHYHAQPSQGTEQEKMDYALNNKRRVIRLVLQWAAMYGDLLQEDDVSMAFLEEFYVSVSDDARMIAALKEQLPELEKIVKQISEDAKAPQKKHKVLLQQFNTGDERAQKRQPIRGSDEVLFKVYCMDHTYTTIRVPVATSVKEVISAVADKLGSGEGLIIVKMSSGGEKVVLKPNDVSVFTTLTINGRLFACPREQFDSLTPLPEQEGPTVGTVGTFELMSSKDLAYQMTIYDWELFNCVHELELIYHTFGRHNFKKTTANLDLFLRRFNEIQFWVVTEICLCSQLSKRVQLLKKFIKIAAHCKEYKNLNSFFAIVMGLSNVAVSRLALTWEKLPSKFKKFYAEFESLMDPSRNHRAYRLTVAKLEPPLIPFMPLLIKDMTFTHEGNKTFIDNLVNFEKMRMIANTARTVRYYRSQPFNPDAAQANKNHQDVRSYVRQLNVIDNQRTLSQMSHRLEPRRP
# Rap guanine nucleotide exchange factor 3 (Homo sapiens), sequence (O95398 whole entry, looked up): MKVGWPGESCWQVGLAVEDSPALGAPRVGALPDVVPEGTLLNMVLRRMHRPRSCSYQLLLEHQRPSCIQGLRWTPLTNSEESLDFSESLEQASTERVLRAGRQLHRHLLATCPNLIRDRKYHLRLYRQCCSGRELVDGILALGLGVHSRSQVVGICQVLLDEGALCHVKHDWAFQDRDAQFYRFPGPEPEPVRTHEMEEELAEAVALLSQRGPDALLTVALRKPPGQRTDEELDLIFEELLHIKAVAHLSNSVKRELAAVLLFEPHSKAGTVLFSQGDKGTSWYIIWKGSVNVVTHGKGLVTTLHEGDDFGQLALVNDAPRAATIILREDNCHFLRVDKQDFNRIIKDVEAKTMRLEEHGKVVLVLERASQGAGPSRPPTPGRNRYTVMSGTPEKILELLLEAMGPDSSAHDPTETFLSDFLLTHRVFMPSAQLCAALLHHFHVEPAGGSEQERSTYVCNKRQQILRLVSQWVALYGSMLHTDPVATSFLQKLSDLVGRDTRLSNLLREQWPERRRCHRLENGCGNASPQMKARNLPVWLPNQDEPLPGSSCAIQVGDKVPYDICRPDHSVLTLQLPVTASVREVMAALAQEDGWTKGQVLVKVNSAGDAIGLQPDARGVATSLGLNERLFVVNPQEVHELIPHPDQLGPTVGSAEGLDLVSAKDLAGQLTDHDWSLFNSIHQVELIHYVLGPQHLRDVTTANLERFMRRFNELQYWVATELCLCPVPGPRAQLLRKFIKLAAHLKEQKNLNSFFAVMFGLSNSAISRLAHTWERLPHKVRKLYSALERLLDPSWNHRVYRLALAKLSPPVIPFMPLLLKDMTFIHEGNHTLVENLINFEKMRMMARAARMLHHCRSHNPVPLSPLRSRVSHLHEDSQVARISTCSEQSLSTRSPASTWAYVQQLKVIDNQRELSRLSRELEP
# Tyrosyl-DNA phosphodiesterase 1 (Homo sapiens), sequence (Q9NUW8 whole entry, looked up): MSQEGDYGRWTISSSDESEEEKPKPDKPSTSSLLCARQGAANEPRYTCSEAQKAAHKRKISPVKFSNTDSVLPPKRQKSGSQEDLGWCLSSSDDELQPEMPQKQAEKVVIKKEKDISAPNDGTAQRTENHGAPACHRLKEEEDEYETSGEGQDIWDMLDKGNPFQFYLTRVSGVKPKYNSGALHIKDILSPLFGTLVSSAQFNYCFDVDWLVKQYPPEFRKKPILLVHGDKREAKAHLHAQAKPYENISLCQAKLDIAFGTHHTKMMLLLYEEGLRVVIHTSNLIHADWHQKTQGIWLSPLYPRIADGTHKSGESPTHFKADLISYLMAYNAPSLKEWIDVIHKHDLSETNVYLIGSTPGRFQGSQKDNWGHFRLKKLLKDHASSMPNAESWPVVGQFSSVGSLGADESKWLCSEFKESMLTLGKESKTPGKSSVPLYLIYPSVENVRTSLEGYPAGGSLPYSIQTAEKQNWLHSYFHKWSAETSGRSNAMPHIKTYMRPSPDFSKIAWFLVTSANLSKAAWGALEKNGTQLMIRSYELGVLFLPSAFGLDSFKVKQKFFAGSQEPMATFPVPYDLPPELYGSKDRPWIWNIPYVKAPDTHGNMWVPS
# Pyruvate kinase PKM (Homo sapiens), sequence (P14618 whole entry, looked up): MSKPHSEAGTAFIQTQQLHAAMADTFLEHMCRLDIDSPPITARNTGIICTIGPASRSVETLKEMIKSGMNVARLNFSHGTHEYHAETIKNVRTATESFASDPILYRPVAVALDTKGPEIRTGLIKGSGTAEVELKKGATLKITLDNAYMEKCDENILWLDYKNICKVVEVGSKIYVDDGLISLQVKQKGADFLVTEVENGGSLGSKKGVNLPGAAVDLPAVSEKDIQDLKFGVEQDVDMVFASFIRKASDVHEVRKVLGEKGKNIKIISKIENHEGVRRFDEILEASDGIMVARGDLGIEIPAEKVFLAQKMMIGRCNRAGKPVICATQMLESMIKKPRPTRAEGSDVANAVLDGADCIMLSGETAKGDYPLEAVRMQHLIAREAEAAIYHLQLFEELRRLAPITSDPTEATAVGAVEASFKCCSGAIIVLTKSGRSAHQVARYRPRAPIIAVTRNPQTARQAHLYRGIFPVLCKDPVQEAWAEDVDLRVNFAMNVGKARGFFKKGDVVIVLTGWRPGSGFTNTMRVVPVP
# Alpha-galactosidase A (Homo sapiens), sequence (P06280 whole entry, looked up): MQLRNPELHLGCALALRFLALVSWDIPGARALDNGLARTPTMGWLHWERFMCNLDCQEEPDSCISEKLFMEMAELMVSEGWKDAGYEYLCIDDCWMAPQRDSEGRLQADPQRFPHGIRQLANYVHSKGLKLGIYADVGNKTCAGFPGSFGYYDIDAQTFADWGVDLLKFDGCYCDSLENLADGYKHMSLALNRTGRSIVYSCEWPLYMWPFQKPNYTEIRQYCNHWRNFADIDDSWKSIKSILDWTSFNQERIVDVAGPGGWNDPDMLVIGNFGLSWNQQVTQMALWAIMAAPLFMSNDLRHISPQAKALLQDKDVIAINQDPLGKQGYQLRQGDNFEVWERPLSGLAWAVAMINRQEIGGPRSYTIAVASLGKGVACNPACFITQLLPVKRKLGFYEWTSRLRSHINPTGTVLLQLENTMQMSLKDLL
# DNA dC->dU-editing enzyme APOBEC-3G (Homo sapiens), sequence (Q9HC16 whole entry, looked up): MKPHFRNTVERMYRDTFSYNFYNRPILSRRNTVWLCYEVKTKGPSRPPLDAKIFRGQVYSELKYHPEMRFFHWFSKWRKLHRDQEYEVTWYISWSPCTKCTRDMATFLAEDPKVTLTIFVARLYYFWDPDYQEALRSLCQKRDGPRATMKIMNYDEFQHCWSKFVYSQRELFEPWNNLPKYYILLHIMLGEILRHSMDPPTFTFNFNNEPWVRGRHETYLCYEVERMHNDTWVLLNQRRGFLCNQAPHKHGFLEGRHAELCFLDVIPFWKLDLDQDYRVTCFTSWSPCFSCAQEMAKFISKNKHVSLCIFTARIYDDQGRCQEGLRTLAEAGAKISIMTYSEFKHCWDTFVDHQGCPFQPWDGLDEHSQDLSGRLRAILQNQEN
# Guanine nucleotide-binding protein G(i) subunit alpha-1 (Homo sapiens), sequence (P63096 whole entry, looked up): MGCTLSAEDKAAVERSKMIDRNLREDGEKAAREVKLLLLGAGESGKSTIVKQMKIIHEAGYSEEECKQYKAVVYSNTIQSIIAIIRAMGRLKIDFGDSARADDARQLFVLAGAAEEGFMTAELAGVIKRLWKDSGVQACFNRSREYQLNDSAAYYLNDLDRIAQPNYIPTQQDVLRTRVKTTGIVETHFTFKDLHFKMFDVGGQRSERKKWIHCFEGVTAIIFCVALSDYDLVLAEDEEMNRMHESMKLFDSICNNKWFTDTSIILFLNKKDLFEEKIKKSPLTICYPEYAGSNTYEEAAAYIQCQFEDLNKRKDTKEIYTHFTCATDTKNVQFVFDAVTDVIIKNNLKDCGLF
# Pyruvate kinase (Leishmania mexicana), sequence (Q27686 2-499 E452W): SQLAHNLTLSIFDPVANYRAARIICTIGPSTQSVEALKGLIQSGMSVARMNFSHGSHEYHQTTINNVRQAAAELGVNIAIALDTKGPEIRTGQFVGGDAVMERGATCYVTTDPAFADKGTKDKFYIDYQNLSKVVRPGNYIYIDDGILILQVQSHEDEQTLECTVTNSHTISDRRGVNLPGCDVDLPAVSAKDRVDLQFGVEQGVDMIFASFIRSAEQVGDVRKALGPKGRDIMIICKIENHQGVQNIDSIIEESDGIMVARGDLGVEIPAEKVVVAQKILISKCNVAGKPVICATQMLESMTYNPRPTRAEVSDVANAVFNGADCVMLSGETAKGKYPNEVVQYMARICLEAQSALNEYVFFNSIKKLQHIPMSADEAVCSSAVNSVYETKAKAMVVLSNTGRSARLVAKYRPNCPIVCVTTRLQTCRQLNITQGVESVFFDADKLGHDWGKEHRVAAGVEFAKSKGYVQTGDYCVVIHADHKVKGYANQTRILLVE
smiles,measurement,setting,value
O=C1NCN(c2ccccc2)C12CCN(C(c1cc3ccccc3o1)c1nnnn1C1CCCCC1)CC2 (centres undefined),Potency,[1],inactive
same,Potency,[2],inactive
same,Potency,[3],inactive
O=C1NC(=O)N(Cc2ccc(F)cc2)C(=O)/C1=C\C=C\c1ccco1,Potency,[1],inactive
same,activation,[2],"3.22% [at 17.1 µM, percent relative to cAMP agonist control]"
same,"activity change, negative = inhibition",[4],-5.04% [at 12.7 µM]
same,"activity change, negative = inhibition",[5],6.52% [at 30.8 µM]
same,activation,[3],7.61% [at 30.8 µM]
CCOC(=O)[C@]12Cc3cc(OC)ccc3[C@H]1N(C1CCCCC1)C(=O)c1ccccc12,Potency,[1],inactive
same,Potency,[2],inactive
same,Potency,[3],inactive
O=C1NC(=O)N(Cc2ccc(F)cc2)C(=O)/C1=C\c1ccoc1,Potency,[1],inactive
same,Potency,[4],inactive
same,outcome,[5],inactive
Cc1ccccc1-c1nc(CN2C(=O)CN=C(c3ccccc3)c3ccccc32)c(C)o1,Potency,[1],inactive
same,Potency,[2],inactive
same,outcome,[5],inactive
CCCCN1C(=O)/C(=C\c2ccco2)C(=O)N(CCc2ccccc2)C1=O,Potency,[1],inactive
same,Potency,[2],inactive
same,Potency,[4],inactive
same,Potency,[3],inactive
COc1ccc(C2C=C(C)Oc3c2c(=O)oc2ccccc32)cc1OC (centres undefined),Potency,[1],inactive
same,Potency,[4],30.1 µM (active)
same,outcome,[5],inactive
CCCCCCC(C)(C)c1ccc([C@@H]2C[C@H](O)CC[C@@H]2CCCO)c(O)c1,Potency,[6],> 46 µM
same,outcome,[7],inactive
same,Potency,[8],inactive
same,Potency,[9],inactive
same,outcome,[10],inactive
same,outcome,[11],inactive
same,outcome,[12],inactive
same,outcome,[13],inactive
same,outcome,[14],inactive
same,Potency,[1],inactive
same,Potency,[2],inactive
same,Potency,[4],35 µM (active)
COc1ccc(-n2nnnc2C(c2cccs2)N2CCC(n3c(=O)[nH]c4ccccc43)CC2)cc1 (centres undefined),Potency,[1],inactive
same,Potency,[4],inactive
same,outcome,[5],inactive
NC(=O)c1ccc(N=Cc2c(O)n(Cc3ccco3)c(=O)[nH]c2=O)cc1,Potency,[15],14.1 µM (active)
same,Potency,[1],inactive
same,Potency,[2],inactive
same,Potency,[4],inactive
same,Potency,[3],inactive
c1ccc(C(c2ccccc2)c2cccnc2)cc1,Potency,[1],inactive
same,outcome,[5],inactive
same,Potency,[3],inactive
Cn1cccc1/C=C1\C(=O)NC(=O)N(Cc2ccco2)C1=O,Potency,[15],14.1 µM (active)
same,Potency,[1],inactive
same,activation,[2],"8.15% [at 17.1 µM, percent relative to cAMP agonist control]"
same,"activity change, negative = inhibition",[4],-7.91% [at 12.7 µM]
same,activation,[3],7.31% [at 30.8 µM]
Cc1cccc(CN2C(=O)CN=C(c3ccccc3)c3cc(Cl)ccc32)c1,Potency,[2],inactive
same,outcome,[4],inactive [at 12.7 µM]
